In PubChem BioAssay (NCI):
This is part of a sample that, as a whole, favours compounds with a hit. Of some 83,000 tested, about 20% had one in any assay.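 96-well plates, one dose, 48 hours. Percent growth reported; active if below 10.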 Values without a mark were called inactive. Calls of active or inactive are those of the source.

System: SW-620 colon
Assay: NCI-60 one-dose screen, 48 h (100 = growth as untreated, 0 = no growth, -100 = all killed)
Conditions: 10 µM unless noted

**Q.** `COc1cc2c(cc1-c1c(C)noc1C)ncc1nc(C3CCOCC3)n([C@H](C)COC(F)F)c12` was tested. Which growth did it give?
**A.** Its growth is 59%.

**Q.** Which growth does the source give for `CC1=C[C@H]2c3c(c(O)c(O)c4oc5cc(O)ccc5c(=O)c34)[C@H](c3cc(O)c(O)c4oc5cc(O)ccc5c(=O)c34)[C@H]2C(C)(C)C1` here?
**A.** The growth was 19.5%.

**Q.** `COc1cc(-c2nn(-c3ccc(Br)cc3)cc2C(=O)O)ccc1O` was tested. Which growth did it give?
**A.** Its growth is 105%.

**Q.** With `COc1cc(C2CC(=O)c3ccccc3N2)cc(OC)c1OC` (centres undefined) as the molecule, how does the growth read?
**A.** The growth was 100%.

**Q.** How did the growth turn out when `CC1=NN(c2nc(-c3ccc(Cl)cc3)c(C#N)c(N3CCOCC3)n2)C(=O)C1` was run?
**A.** The growth was 85.2%.

**Q.** `COCCNc1ccc2c3c(cccc13)C(=O)N(CCN(C)C)C2=O` was tested. Which growth did it give?
**A.** Its growth is 24.5%.

**Q.** `CCOC(=O)c1cc(C(=O)c2ccc(O)c(O)c2)n2ccc(-c3ccn4c(C(=O)c5ccc(O)c(O)c5)cc(C(=O)OCC)c4c3)cc12` was tested. Which growth did it give?
**A.** The growth was 96.1%.

**Q.** How did the growth turn out when `CCN=C1C=CC(=C(c2ccc(N)cc2)c2ccc(N(CC)CC)c(C)c2)C=C1` was run?
**A.** The growth was 4.24% (active).

**Q.** For `COc1ccc(/C=C\c2cc(OC)c(OC)c(OC)c2)cc1OC(=O)c1cccc(Cn2cc(CCOC(=O)[C@H](N)Cc3cn(C)c4ccccc34)nn2)c1`, which growth is on record?
**A.** Its growth is 28.6%.

**Q.** For `Cc1cc(N2CCSCC2)nc(NC2CCCC(Nc3ccnc4cc(Cl)ccc34)C2)n1` (centres undefined), which growth is on record?
**A.** Its growth is -60.8% (active).

**Q.** With `CSc1nc(NCCO)c(C#N)c(-c2cccc([N+](=O)[O-])c2)n1` as the molecule, how does the growth read?
**A.** Its growth is 101%.

**Q.** How did the growth turn out when `Cc1ccc(C2=NN3C(C2)c2cc(Br)ccc2OC32CCN(Cc3ccccc3)CC2)o1` (centres undefined) was run?
**A.** The growth was 97.2%.

**Q.** `COc1ccc(/C=C(\C#N)C(=O)Nc2cccc(Nc3nc(SC)nc(-c4cccc([N+](=O)[O-])c4)c3C#N)c2)cc1OC` was tested. Which growth did it give?
**A.** Its growth is 102%.

**Q.** Which growth does the source give for `CCN(CC)CCCCNc1c2ccc(Cl)cc2nc2ccc(OC)cc12` here?
**A.** The growth was -24.8% (active).

**Q.** `O=C(/C=C/c1cc(CN2CCOCC2)c(O)c2ncccc12)c1cc(CN2CCOCC2)c(O)c2ncccc12` was tested. Which growth did it give?
**A.** The growth was 18.7%.

**Q.** Which growth does the source give for `COc1cc(-c2nc3ccccc3[nH]2)ccc1OCC(=O)N=Nc1c(O)[nH]c2ccc(Cl)cc12` here?
**A.** The growth was -67.8% (active).

**Q.** For `COc1ccc(-n2nc(C)c3c(Nc4ccc(NC(=O)Nc5cc(C(F)(F)F)ccc5F)cc4)ncnc32)cc1`, which growth is on record?
**A.** The growth was 46%.

**Q.** How did the growth turn out when `COc1cc(-c2nc3cc(Cl)c(Cl)cc3[nH]2)ccc1OCC(=O)N=Nc1c(O)[nH]c2ccccc12` was run?
**A.** Its growth is -46.9% (active).

**Q.** With `CN(C)CCN1C(=O)c2cccc3c(N)ccc(c23)C1=O` as the molecule, how does the growth read?
**A.** Its growth is 26.6%.

**Q.** With `Cc1nc2ccccc2n1C(=O)C[C@@H]1NC(=S)NC1=O` as the molecule, how does the growth read?
**A.** The growth was 99.4%.

**Q.** With `CCN(CC)c1ccc(-c2cc(-c3cc(OC)c(OC)c(OC)c3)nc(N3CCOCC3)c2C#N)cc1` as the molecule, how does the growth read?
**A.** The growth was 30.8%.

**Q.** `O=C1c2cc3c(cc2-c2c1c1cc(F)c(F)cc1c(=O)n2CCCn1ccnc1)OCO3` was tested. Which growth did it give?
**A.** The growth was 8.92% (active).

**Q.** Which growth does the source give for `O=C(Cn1cccc(Nc2ccccc2)c1=O)Nc1ccccc1` here?
**A.** The growth was 102%.

**Q.** How did the growth turn out when `COc1cc(-c2nc3ccccc3[nH]2)ccc1OCc1nnc(-c2ccc(CC(C)C)cc2)o1` was run?
**A.** Its growth is 103%.

**Q.** `FC(F)(F)c1ccc(-c2cn3nc(-c4c[nH]c5ccc(Br)cc45)sc3n2)cc1` was tested. Which growth did it give?
**A.** Its growth is 97.3%.

System: MCF7 breast
Assay: as above
Conditions: 10 µM unless noted

**Q.** Which growth does the source give for `COc1ccc(/C=C/c2nc(-c3n[nH]c(=O)n3-c3ccccc3)c3ccccc3n2)cc1` here?
**A.** Its growth is 90.6%.

**Q.** For `COc1ccc(-c2n[nH]nc2-c2csc3ccccc23)cc1OC`, which growth is on record?
**A.** The growth was 17.1%.

**Q.** How did the growth turn out when `CSc1nc(-c2cccc(NC(=O)CCl)c2)c(C#N)c(=O)n1C` was run?
**A.** The growth was 20.6%.

**Q.** For `Cc1cc(C)c2nc3nc(C)cc(C)c3c(N)c2c1`, which growth is on record?
**A.** Its growth is 8.2% (active).

**Q.** Which growth does the source give for `Cc1nn(-c2cc(=O)[nH]c3ccccc23)c(N)c1C#N` here?
**A.** Its growth is 97.5%.

**Q.** `CCOC(=O)c1c(C(=O)OCC)c2cc(-c3ccn4c(C(=O)c5ccccc5)c(C(=O)OCC)c(C(=O)OCC)c4c3)ccn2c1C(=O)c1ccccc1` was tested. Which growth did it give?
**A.** Its growth is 92.9%.

**Q.** How did the growth turn out when `CNC(=O)c1cc(Oc2ccc(NC(=O)Nc3ccc(Cl)c(SC)c3)c(F)c2)ccn1` was run?
**A.** The growth was 30%.

**Q.** With `O=c1nc2oc3ccc4ccccc4c3cc-2s1` as the molecule, how does the growth read?
**A.** Its growth is 19.3%.

**Q.** How did the growth turn out when `CN(C)C(=S)N=Nc1c(O)[nH]c2ccccc12` was run?
**A.** Its growth is 17.8%.

**Q.** With `CC(=O)O[C@H]1CC[C@]2(C)[C@H]3CC=C4[C@@H]5CC(C)(C)CC[C@]5(C(=O)NCCNCCN)CC[C@@]4(C)[C@]3(C)CC[C@H]2C1(C)C` as the molecule, how does the growth read?
**A.** Its growth is -90.7% (active).

**Q.** `O=C1c2cc3c(cc2-c2c1c1ccc(F)cc1c(=O)n2CCCNCCO)OCO3` was tested. Which growth did it give?
**A.** The growth was -65.5% (active).

**Q.** How did the growth turn out when `COc1cc(/C=C/C(=O)c2c(C)oc3nc[nH]c(=O)c23)cc(OC)c1OC` was run?
**A.** The growth was 47.9%.

**Q.** With `COC[C@H](C)n1c(C2CCOCC2)nc2cnc3cc(-c4c(C)noc4C)c(OC)cc3c21` as the molecule, how does the growth read?
**A.** Its growth is 22.5%.

**Q.** With `Cn1cc(-c2nonc2-c2c[nH]c3ccc(F)cc23)c2cccnc21` as the molecule, how does the growth read?
**A.** Its growth is 23.5%.

**Q.** For `COc1cc2c(cc1-c1c(C)noc1C)ncc1nc(C3CCOCC3)n([C@H](C)COC(F)F)c12`, which growth is on record?
**A.** Its growth is 19.2%.

**Q.** `CC1=C[C@H]2c3c(c(O)c(O)c4oc5cc(O)ccc5c(=O)c34)[C@H](c3cc(O)c(O)c4oc5cc(O)ccc5c(=O)c34)[C@H]2C(C)(C)C1` was tested. Which growth did it give?
**A.** The growth was 15.4%.

**Q.** With `COc1cc(-c2nn(-c3ccc(Br)cc3)cc2C(=O)O)ccc1O` as the molecule, how does the growth read?
**A.** The growth was 81.5%.

**Q.** For `COc1cc(C2CC(=O)c3ccccc3N2)cc(OC)c1OC` (centres undefined), which growth is on record?
**A.** The growth was 96.8%.

**Q.** How did the growth turn out when `CC1=NN(c2nc(-c3ccc(Cl)cc3)c(C#N)c(N3CCOCC3)n2)C(=O)C1` was run?
**A.** The growth was 94.4%.

**Q.** Which growth does the source give for `COCCNc1ccc2c3c(cccc13)C(=O)N(CCN(C)C)C2=O` here?
**A.** Its growth is -16.5% (active).

**Q.** Which growth does the source give for `CCOC(=O)c1cc(C(=O)c2ccc(O)c(O)c2)n2ccc(-c3ccn4c(C(=O)c5ccc(O)c(O)c5)cc(C(=O)OCC)c4c3)cc12` here?
**A.** Its growth is 99.1%.

**Q.** Which growth does the source give for `CCN=C1C=CC(=C(c2ccc(N)cc2)c2ccc(N(CC)CC)c(C)c2)C=C1` here?
**A.** Its growth is -11.5% (active).

**Q.** How did the growth turn out when `COc1ccc(/C=C\c2cc(OC)c(OC)c(OC)c2)cc1OC(=O)c1cccc(Cn2cc(CCOC(=O)[C@H](N)Cc3cn(C)c4ccccc34)nn2)c1` was run?
**A.** Its growth is 12.6%.

**Q.** With `Cc1cc(N2CCSCC2)nc(NC2CCCC(Nc3ccnc4cc(Cl)ccc34)C2)n1` (centres undefined) as the molecule, how does the growth read?
**A.** The growth was -36.3% (active).

**Q.** Which growth does the source give for `CSc1nc(NCCO)c(C#N)c(-c2cccc([N+](=O)[O-])c2)n1` here?
**A.** The growth was 91.4%.

**Q.** Which growth does the source give for `Cc1ccc(C2=NN3C(C2)c2cc(Br)ccc2OC32CCN(Cc3ccccc3)CC2)o1` (centres undefined) here?
**A.** The growth was 77.3%.

**Q.** Which growth does the source give for `COc1ccc(/C=C(\C#N)C(=O)Nc2cccc(Nc3nc(SC)nc(-c4cccc([N+](=O)[O-])c4)c3C#N)c2)cc1OC` here?
**A.** Its growth is 70.8%.

**Q.** How did the growth turn out when `CCN(CC)CCCCNc1c2ccc(Cl)cc2nc2ccc(OC)cc12` was run?
**A.** Its growth is -30% (active).

**Q.** How did the growth turn out when `O=C(/C=C/c1cc(CN2CCOCC2)c(O)c2ncccc12)c1cc(CN2CCOCC2)c(O)c2ncccc12` was run?
**A.** The growth was 10%.

**Q.** With `COc1cc(-c2nc3ccccc3[nH]2)ccc1OCC(=O)N=Nc1c(O)[nH]c2ccc(Cl)cc12` as the molecule, how does the growth read?
**A.** Its growth is -76.9% (active).

**Q.** For `COc1ccc(-n2nc(C)c3c(Nc4ccc(NC(=O)Nc5cc(C(F)(F)F)ccc5F)cc4)ncnc32)cc1`, which growth is on record?
**A.** Its growth is 34.2%.

**Q.** Which growth does the source give for `COc1cc(-c2nc3cc(Cl)c(Cl)cc3[nH]2)ccc1OCC(=O)N=Nc1c(O)[nH]c2ccccc12` here?
**A.** The growth was -76.1% (active).

**Q.** Which growth does the source give for `CN(C)CCN1C(=O)c2cccc3c(N)ccc(c23)C1=O` here?
**A.** Its growth is -11.3% (active).

**Q.** Which growth does the source give for `Cc1nc2ccccc2n1C(=O)C[C@@H]1NC(=S)NC1=O` here?
**A.** Its growth is 93.9%.

**Q.** `CCN(CC)c1ccc(-c2cc(-c3cc(OC)c(OC)c(OC)c3)nc(N3CCOCC3)c2C#N)cc1` was tested. Which growth did it give?
**A.** Its growth is 29.8%.

**Q.** For `O=C1c2cc3c(cc2-c2c1c1cc(F)c(F)cc1c(=O)n2CCCn1ccnc1)OCO3`, which growth is on record?
**A.** Its growth is -1.22% (active).

**Q.** Which growth does the source give for `O=C(Cn1cccc(Nc2ccccc2)c1=O)Nc1ccccc1` here?
**A.** Its growth is 96.1%.

**Q.** With `COc1cc(-c2nc3ccccc3[nH]2)ccc1OCc1nnc(-c2ccc(CC(C)C)cc2)o1` as the molecule, how does the growth read?
**A.** Its growth is 79.6%.

**Q.** `FC(F)(F)c1ccc(-c2cn3nc(-c4c[nH]c5ccc(Br)cc45)sc3n2)cc1` was tested. Which growth did it give?
**A.** The growth was 74.9%.
